From PubChem BioAssay AID1159580 (chemical genetic matrix, 2015)
“And” between values parts separate entries of the source, which are not always exact repeats. Equal values may be shown once. Out of some 5,500 compounds screened, about 2,000 (36%) were called active. Another 18% or so got no clear call; they are omitted. No stated cut-off is given here; in the data, active means normalized growth mostly below about 0.91 (no sharp cut-off); inconclusive means no clear call, values can overlap the other calls; inactive means mostly above about 0.92. The list shows a part of the results.

Test: chemical genetic growth profiling, strain panel (AID 1159580);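 further: tested at 20 µM; growth read once vehicle control cultures reached saturation at 30 °C; 1 = growth at the plate median or of vehicle wells; lower values mean less growth of the strain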
Conditions: S. cerevisiae deletion strains, growth OD
[1] = locus YBR229C, strain ROT2, active compounds read low
[2] = locus YDL101C, strain DUN1, active compounds read low
[3] = locus YEL061C, strain CIN8, active compounds read low
[4] = locus YHR030C, strain SLT2, active compounds read low
[5] = locus YJR043C, strain POL32, active compounds read low
[6] = locus YJR075W, strain HOC1, active compounds read low
[7] = locus YLR039C, strain RIC1, active compounds read low
[8] = locus YLR262C, strain YPT6, active compounds read low
[9] = locus YMR263W, strain SAP30, active compounds read low
[10] = locus YMR307W, strain GAS1, active compounds read low
[11] = locus YNL153C, strain GIM3, active compounds read low
[12] = locus YNL322C, strain KRE1, active compounds read low
[13] = locus YPL241C, strain CIN2, active compounds read low

Measured: normalized growth

NC(N)=N/N=C/c1c(Cl)cccc1Cl
active: locus YAL021C, strain ccr4, active compounds read low 0.887 | locus YNL248C, strain rpa49, active compounds read low 0.884
inactive: locus YAL026C, strain drs2, active compounds read low 0.976 | locus YAL030W, strain snc1, active compounds read low 0.981 | locus YBL061C, strain skt5, active compounds read low 0.986 | locus YBR009C, strain hhf1, active compounds read low 0.941 | locus YBR021W, strain FUR4, active compounds read low 1.01 | locus YBR023C, strain chs3, active compounds read low 0.968 | locus YBR171W, strain sec66, active compounds read low 0.982 | [1] 1.02 | locus YBR231C, strain swc5, active compounds read low 0.984 | locus YBR279W, strain paf1, active compounds read low 0.975 | locus YCL011C, strain gbp2, active compounds read low 0.963 | locus YCL016C, strain dcc1, active compounds read low 0.954 | locus YCL029C, strain bik1, active compounds read low 1.01 | locus YCL069W, strain vba3, active compounds read low 0.973 | locus YCR088W, strain abp1, active compounds read low 0.973 | locus YDL005C, strain med2, active compounds read low 0.972 | locus YDL035C, strain GPR1, active compounds read low 1.02 | locus YDL040C, strain nat1, active compounds read low 0.982 | locus YDL074C, strain BRE1, active compounds read low 1.02 | [2] 1.01 | locus YDL134C, strain PPH21, active compounds read low 1.02 | locus YDL185W, strain tfp1, active compounds read low 1.02 | locus YDL192W, strain arf1, active compounds read low 1.03 | locus YDR001C, strain nth1, active compounds read low 0.972 | locus YDR069C, strain doa4, active compounds read low 0.968 | locus YDR101C, strain arx1, active compounds read low 1.01 | locus YDR137W, strain rgp1, active compounds read low 0.922 | locus YDR159W, strain sac3, active compounds read low 0.919 | locus YDR162C, strain NBP2, active compounds read low 1.02 | locus YDR195W, strain ref2 0.97 | locus YDR297W, strain sur2, active compounds read low 0.978 | locus YDR318W, strain mcm21, active compounds read low 1.01 | locus YDR334W, strain swr1, active compounds read low 0.977 | locus YDR335W, strain msn5, active compounds read low 0.976 | locus YDR388W, active compounds read low 1.01 | locus YDR392W, strain spt3, active compounds read low 0.916 | locus YDR502C, strain sam2, active compounds read low 1.03 | locus YEL003W, strain gim4, active compounds read low 0.963 | locus YEL037C, strain rad23, active compounds read low 0.984 | locus YEL061C, strain CIN8 (second series), active compounds read low 0.972 | [3] 1.01 | locus YER015W, strain faa2, active compounds read low 0.992 | locus YER016W, strain bim1, active compounds read low 0.938 | locus YER110C, active compounds read low 1.02 | locus YER111C, strain swi4, active compounds read low 0.963 | locus YER155C, strain BEM2 (second series), active compounds read low 0.989 | locus YER155C, strain BEM2, active compounds read low 1 | locus YER167W, strain BCK2, active compounds read low 1 | locus YFR010W, strain ubp6, active compounds read low 0.988 | locus YGL078C, strain dbp3, active compounds read low 1.03 | locus YGL086W, strain mad1, active compounds read low 1.01 | locus YGL167C, strain pmr1, active compounds read low 0.981 | locus YGL173C, strain kem1, active compounds read low 0.977 | locus YGL227W, strain vid30, active compounds read low 0.964 | locus YGL240W, strain doc1, active compounds read low 0.986 | locus YGL248W, strain PDE1, active compounds read low 1.01 | locus YGL253W, strain hxk2, active compounds read low 0.96 | locus YGR135W, strain pre9, active compounds read low 1.03 | locus YGR252W, strain gcn5, active compounds read low 1.03 | locus YHR013C, strain ard1, active compounds read low 0.889 | locus YHR027C, strain rpn1, active compounds read low 0.967 | [4] 1 and 0.981 | locus YHR079C, strain IRE1 (second series), active compounds read low 1 | locus YHR079C, strain IRE1, active compounds read low 0.987 | locus YHR094C, strain hxt1, active compounds read low 1.01 | locus YHR129C, strain ARP1, active compounds read low 1.01 | locus YHR142W, strain chs7, active compounds read low 0.978 | locus YHR200W, strain rpn10, active compounds read low 1.03 | locus YIL066C, strain RNR3, active compounds read low 1.02 | locus YIL073C, strain SPO22, active compounds read low 1.04 | locus YIL125W, strain kgd1, active compounds read low 1.01 | locus YIR030C, strain dcg1, active compounds read low 1.01 | locus YJL092W, strain hpr5, active compounds read low 0.978 | locus YJL095W, strain BCK1 (second series), active compounds read low 0.982 | locus YJL095W, strain BCK1, active compounds read low 1 and 0.981 | locus YJL115W, strain asf1, active compounds read low 0.964 | locus YJL129C, strain trk1, active compounds read low 1.03 | locus YJL134W, strain LCB3, active compounds read low 1 | locus YJL154C, strain vps35, active compounds read low 0.969 | locus YJL164C, strain tpk1, active compounds read low 0.931 | locus YJL166W, strain qcr8, active compounds read low 0.996 | locus YJL168C, strain set2, active compounds read low 1.01 | locus YJL187C, strain SWE1 (second series), active compounds read low 1.02 | [5] 1.02 | locus YJR066W, strain TOR1, active compounds read low 0.936 | [6] 1.01 | locus YKL009W, strain mrt4, active compounds read low 1.01 | locus YKL068W, active compounds read low 1.01 | locus YKL085W, strain MDH1 (second series), active compounds read low 1 | locus YKL085W, strain MDH1, active compounds read low 1 | locus YKL160W, strain elf1, active compounds read low 0.983 | locus YKL190W, strain CNB1, active compounds read low 1.01 | locus YKR001C, strain vps1, active compounds read low 1.05 | locus YKR026C, strain gcn3, active compounds read low 0.991 | locus YKR091W, strain srl3, active compounds read low 0.979 | locus YLL001W, strain dnm1, active compounds read low 1.01 | locus YLL026W, active compounds read low 0.977 | locus YLL041C, strain sdh2, active compounds read low 0.981 | locus YLR027C, strain aat2, active compounds read low 0.977 | [7] 0.965 | locus YLR058C, strain SHM2, active compounds read low 1.02 | locus YLR102C, strain apc9, active compounds read low 1.01 | locus YLR113W, strain HOG1, active compounds read low 1 | locus YLR221C, strain rsa3, active compounds read low 0.968 | locus YLR258W, strain gsy2, active compounds read low 0.973 | locus YLR262C, strain YPT6 (second series), active compounds read low 0.978 | [8] 1.02 | locus YLR268W, strain sec22, active compounds read low 1 | locus YLR320W, strain mms22, active compounds read low 0.949 | locus YLR330W, strain CHS5, active compounds read low 1.01 | locus YLR342W, strain FKS1 (second series), active compounds read low 1.02 | locus YLR342W, strain FKS1, active compounds read low 0.977 | locus YLR357W, strain rsc2, active compounds read low 0.972 | locus YLR370C, strain arc18, active compounds read low 0.974 | locus YLR371W, strain rom2, active compounds read low 1.02 | locus YLR384C, strain iki3, active compounds read low 0.99 | locus YLR418C, strain cdc73, active compounds read low 1.02 | locus YML016C, strain PPZ1, active compounds read low 1.01 | locus YML032C, strain rad52, active compounds read low 1.02 | locus YML120C, strain ndi1, active compounds read low 0.977 | locus YML124C, strain tub3, active compounds read low 1.01 | locus YMR058W, strain fet3, active compounds read low 0.971 | locus YMR078C, strain ctf18, active compounds read low 1.02 | locus YMR125W, strain sto1, active compounds read low 0.931 | locus YMR129W, active compounds read low 0.984 | locus YMR205C, strain PFK2, active compounds read low 0.986 | locus YMR223W, strain ubp8, active compounds read low 1.02 | locus YMR231W, strain pep5, active compounds read low 0.987 | [9] 1.01 | [10] 0.988 | locus YNL067W, strain RPL9B, active compounds read low 1.01 | locus YNL071W, strain lat1, active compounds read low 0.982 | locus YNL128W, strain TEP1, active compounds read low 1.02 | [11] 1.01 | locus YNL183C, strain NPR1, active compounds read low 0.952 | locus YNL209W, strain ssb2, active compounds read low 0.968 | locus YNL233W, strain BNI4, active compounds read low 1 | locus YNL250W, strain rad50, active compounds read low 1.04 | locus YNL271C, strain bni1, active compounds read low 1.02 | locus YNL298W, strain CLA4, active compounds read low 1.05 | locus YNL307C, strain MCK1, active compounds read low 1.02 | locus YNL322C, strain KRE1 (second series), active compounds read low 0.956 | [12] 1 | locus YNR049C, strain mso1, active compounds read low 0.966 | locus YNR052C, strain pop2, active compounds read low 1.01 | locus YOL012C, strain htz1 0.878 | locus YOL147C, strain pex11, active compounds read low 1.02 | locus YOR001W, strain rrp6, active compounds read low 0.957 | locus YOR061W, strain CKA2, active compounds read low 1.01 | locus YOR069W, strain VPS5, active compounds read low 1.01 | locus YOR070C, strain gyp1, active compounds read low 0.977 | locus YOR080W, strain dia2, active compounds read low 0.98 | locus YOR083W, strain WHI5, active compounds read low 0.952 | locus YOR106W, strain vam3, active compounds read low 0.993 | locus YOR136W, strain idh2, active compounds read low 1.02 | locus YOR144C, strain elg1, active compounds read low 1.02 | locus YOR184W, strain ser1, active compounds read low 1.02 | locus YOR231W, strain MKK1, active compounds read low 0.987 | locus YOR265W, strain rbl2, active compounds read low 0.985 | locus YOR270C, strain vph1, active compounds read low 0.922 | locus YOR290C, strain snf2, active compounds read low 0.918 | locus YOR316C, strain cot1, active compounds read low 1.01 | locus YPL051W, strain arl3, active compounds read low 0.981 | locus YPL078C, strain atp4, active compounds read low 0.974 | locus YPL106C, strain sse1, active compounds read low 0.921 | locus YPL240C, strain hsp82, active compounds read low 0.977 | [13] 1.02 | locus YPL256C, strain CLN2, active compounds read low 0.987 | locus YPR119W, strain clb2, active compounds read low 1.02 | locus YPR141C, strain kar3, active compounds read low 1.02 | locus YPR163C, strain tif3, active compounds read low 1.02 | locus YPR167C, strain met16, active compounds read low 1.01 | strain wtn01, active compounds read low 1.01

NC(N)=NN=Cc1c(Cl)cccc1Cl
inactive: locus YAL040C, strain CLN3, active compounds read low 0.994 | locus YCL061C, strain MRC1 (second series), active compounds read low 0.999 | locus YDR363W, strain ESC2, active compounds read low 1.01 | locus YER002W, strain NOP16, active compounds read low 1.01 | [6] 1.01 | [9] 1 | [10] 1.01 | [11] 0.999 | locus YNL175C, strain NOP13, active compounds read low 1.02 | locus YNL197C, strain WHI3, active compounds read low 1 | locus YNL224C, strain SQS1, active compounds read low 1.01 | locus YOR083W, strain WHI5 (second series), active compounds read low 1.01

CS/C(N)=N\N=C/c1c(F)cccc1Cl
inactive: locus YAL013W, strain DEP1, active compounds read low 0.998 | [1] 0.992 | locus YCL061C, strain MRC1, active compounds read low 0.996 | [2] 1 | locus YDR150W, strain NUM1, active compounds read low 0.995 | [3] 1 | locus YGR078C, strain PAC10, active compounds read low 1.01 | [4] 0.988 | locus YHR087W, strain rtc3, active compounds read low 0.979 | locus YJL187C, strain SWE1, active compounds read low 0.986 | [5] 0.992 | [6] 0.991 | [7] 1.1 | locus YLR058C, strain SHM2 (second series), active compounds read low 0.998 | locus YLR085C, strain ARP6, active compounds read low 1.08 | [8] 1.03 | locus YML094W, strain GIM5, active compounds read low 0.993 | locus YMR219W, strain ESC1, active compounds read low 0.995 | [9] 1.02 | [11] 0.998 | locus YNL298W, strain CLA4 (second series), active compounds read low 1.05 | [12] 1 | locus YNR030W, strain Alg12, active compounds read low 1.05 | locus YPL055C, strain LGE1, active compounds read low 1 | [13] 0.988 | locus YPR135W, strain CTF4, active compounds read low 1.03
